The entries come from a sample that favours hits as a whole.
ERG-DNA inh = inhibitors of human ERG Ets domain-DNA interaction; P11308; fluorescence polarization, His-ERG Ets domain / labelled DNA; Potency, µM (titrated, usually from 76.9 µM), usual class: inhibitors; 370,000 tested, 0.028% active; active means well fitted inhibition curve with a large enough effect in the polarisation, with a control signal flat; inconclusive means small, poorly fitted or top-dose-only effect, or effect the other way, or a change in a side signal; inactive means no such curve, though single readings can be large or run the other way; the % refers to the polarisation;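 further: polarization taken with two DNA probes labelled with fluorescein and Texas red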
Target sequence (P11308 whole entry, looked up, the tested form may be a part): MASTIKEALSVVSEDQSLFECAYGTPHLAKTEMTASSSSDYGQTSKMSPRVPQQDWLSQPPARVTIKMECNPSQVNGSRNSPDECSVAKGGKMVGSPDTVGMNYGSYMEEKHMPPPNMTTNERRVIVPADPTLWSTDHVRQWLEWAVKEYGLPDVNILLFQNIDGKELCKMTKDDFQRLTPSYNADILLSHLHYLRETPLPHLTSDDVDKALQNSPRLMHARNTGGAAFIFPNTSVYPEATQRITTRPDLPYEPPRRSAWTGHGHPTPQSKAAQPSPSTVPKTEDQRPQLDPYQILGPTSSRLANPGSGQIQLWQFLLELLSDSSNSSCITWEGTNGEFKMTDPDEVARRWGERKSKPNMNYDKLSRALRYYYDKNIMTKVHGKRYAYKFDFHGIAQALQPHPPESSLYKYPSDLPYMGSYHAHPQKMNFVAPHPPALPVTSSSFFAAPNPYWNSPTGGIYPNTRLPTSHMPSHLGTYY
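His-tagged ERG Ets domain (1 uM in the protein solution; 300mM KCl, 50mM Tris-HCl, 1mM EDTA, 1mM DTT, pH 7.5) received compound, then a probe mix of 5 nM fluorescein-DNA and 100nM Texas-615-DNA. Fluorescence polarization was read for both dyes.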
VP16 counter = counter-screen for ROR gamma inhibitors: Gal4-VP16 reporter. Drosophila S2 Gal4-VP16 UAS-luciferase, luminescence, 20 h. Potency, µM (top dose mostly 53.6 µM), most hits filed as inhibitors. 310,000 tested, 3.5% active. AID 2546;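 further: Gal4-VP16 expression switched on by copper sulfate through the metallothionein promoter; nearly all actives have a fitted effect of over 50% in size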
Giardia kill = Giardia lamblia killing. 340,000 tested, 0.15% active. activity change, % at 7.66 µM, hits read low. Giardia lamblia trophozoite viability. AID 540267; in the data active means activity change below about -80%; inconclusive means between about -30% and that limit;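 further: parasites exposed to compound for two days anaerobically before the ATP read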
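Killing of trophozoites was scored by loss of ATP luminescence after a 48 hrs anaerobic exposure to compounds at 37 deg C, using 100 cells per well.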
Integrin act MD = activates integrin-mediated alleviation for muscular dystrophy. alpha7betagal myoblasts, beta-gal FDG fluorescence, 48 h. Potency, µM (titrated, usually from 38.3 µM), actives largely listed as activators. 350,000 tested, 0.064% active. AID 624291; further: nearly all actives have a fitted effect of over 60% in size
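Alpha7betagal+/- myoblasts (passage 13) were plated 16-24 hr, then exposed to compounds (1:260 dilution of DMSO stock) for 48 hours at 37C. After MPER lysis, β-galactosidase reporter activity was read as FDG fluorescence (ex 480/em 540) after 30 minutes.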
RORg inh = ROR gamma (mouse) transcription inhibition. Drosophila S2 Gal4-RORgamma UAS-luciferase reporter, 20 h. Potency, µM (top dose mostly 53.6 µM), actives largely listed as inhibitors. AID 2551. P51450. 310,000 tested, 5.4% active; further: nearly all actives have a fitted effect of over 60% in size
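Schneider cells (Drosophila), stable Gal4 DBD–ROR gamma + UAS-luc; 1 hr cmpd preincubation; Cu2+ induction 700 uM final; 20 hr ambient; luminescence.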
Large screens that a line does not name were inactive. Unless noted, the call rests on the fitted dose curve; in most records, active means well fitted curve in the direction sought with a large enough effect; inconclusive means small, poorly fitted or top-dose-only effect, or another doubt; inactive means no such curve, though single readings can be large; an effect the other way counts as inactive or inconclusive.

CCN1CCN(CCC(=O)Nc2cc(OC)cc(OC)c2)CC1	none
C[C@H](NC(=O)C1CCN(S(=O)(=O)c2ccccc2)CC1)C(=O)NCc1cccnc1	none (no result: ERG-DNA inh, VP16 counter, Giardia kill, RORg inh)
CC(C)Oc1cccc(C(=O)Nc2ncn[nH]2)c1	VP16 counter inconclusive, RORg inh 16µM
CCCOc1cccc(C(=O)N2CCCCC2CCN2CCCCC2)c1 (stereo not drawn)	none (no result: VP16 counter, Giardia kill, Integrin act MD, RORg inh)
O=C(Nc1nnc(-c2ccccc2)o1)C1CCCCC1	VP16 counter 7.9µM, RORg inh 3.5µM
O=C1CCC2S/C(=C/Nc3ccc(C(F)(F)F)cc3)C(=O)N12 (stereo not drawn)	VP16 counter inconclusive, RORg inh 1.3µM
COC(C[C@@H]1O[C@@H]1[C@H](O)[C@@H](C)OCc1ccccc1)OC	none
CC12C=C(/C=C/CCc3ccco3)C(C)(C1)C(CCc1ccco1)CC2=O (stereo not drawn)	none (no result: ERG-DNA inh, Giardia kill, Integrin act MD)
Cc1nn2c(N3CCCC3)cc(C(C)C)nc2c1-c1ccccc1	RORg inh 14µM
CC(=O)CCS(=O)(=O)c1ccc(Oc2ccc(S(=O)(=O)CCC(C)=O)cc2)cc1	VP16 counter inconclusive, RORg inh 8.91µM
O=C(/C=C/c1ccccc1Cl)c1ccc(O)cc1	VP16 counter inconclusive, RORg inh 10µM
Cc1ccc(NC(=S)NC(=O)/C=C/c2ccco2)c(O)c1	VP16 counter inconclusive, RORg inh 8.9µM
COc1cc(C)nc(-n2nc(C)cc2OC)n1	VP16 counter inconclusive, RORg inh 3.2µM (no result: Integrin act MD)
Cc1ccc(/C=C2/Sc3ccccc3N(CC(=O)NCC3CCCO3)C2=O)cc1 (stereo not drawn)	none
CNC(=O)c1[nH]cnc1C(=O)NCC(=O)OC(C)(C)C	none
Cc1ccc(S(=O)(=O)N2CCN(c3nc(-c4ccnnc4)nc4ccccc34)CC2)cc1	none (no result: ERG-DNA inh, VP16 counter, Integrin act MD, RORg inh)
CNCc1ccccc1Sc1cccc(O)c1	none
COc1ccc(C(=O)NC(=O)Nc2cc(C)ccn2)cc1	VP16 counter 0.18µM, Giardia kill inconclusive, RORg inh 0.04µM (no result: ERG-DNA inh)
COc1cccc(CNC(=O)COC(=O)c2ccc(N3CCCC3=O)cc2)c1	none (no result: ERG-DNA inh, VP16 counter, Giardia kill, RORg inh)
O=S(=O)(N/N=C/c1cn(Cc2ccccc2)c2ccccc12)c1ccccc1	RORg inh inconclusive
O=C(NN=Cc1cccc2ccccc12)C(=O)NN=Cc1cccc2ccccc12	none (no result: VP16 counter, RORg inh)
CC(=O)/C(=N\Nc1ccc(Cl)cc1Cl)Sc1nnc(-c2ccccc2)n1-c1ccccc1	none
CCc1ccc(C(N)=S)cc1	RORg inh 11.2µM
Cc1cccc(CS(=O)(=O)c2ncc(Cl)c(C(=O)Nc3nnc(C(C)C)s3)n2)c1	VP16 counter inconclusive, RORg inh 0.0224µM
CN(C(=O)c1ccc(S(=O)(=O)N2CCCC2)cc1)C1CCS(=O)(=O)C1 (stereo not drawn)	none (no result: VP16 counter, RORg inh)
CCn1c(-c2cccc(Cl)c2)n[nH]c1=S	VP16 counter 11µM, RORg inh 6.3µM
O=C(CCCCCn1c(=S)[nH]c2ccc(N3CCOCC3)cc2c1=O)NCc1cccc(Cl)c1	RORg inh 10µM
CN(c1ccccc1)S(=O)(=O)c1cccc(NC(=O)CSc2n[nH]c(N)n2)c1	VP16 counter 7.1µM, RORg inh inconclusive
CC(C)C(=O)Nc1nnc(SCc2cc(=O)n3ccccc3n2)s1	none (no result: VP16 counter, Giardia kill, Integrin act MD, RORg inh)
O=C(Nc1nc2cc3c(cc2s1)OCCO3)C1=COCCO1	VP16 counter 2.24µM, Giardia kill -86.3, RORg inh 1µM
C[C@@H](C(=O)Nc1ccc2ccccc2c1)[C@@H]1C[C@@]1(C)[C@@H](NC(=O)Oc1ccc(F)cc1)c1ccccc1	none (no result: ERG-DNA inh, Giardia kill, Integrin act MD)
Cc1ccc(CNC(=O)Cn2c(=O)n(-c3ccc(C)cc3)c(=O)c3c2c2cc(C)ccc2n3C)cc1	none (no result: VP16 counter, Giardia kill, Integrin act MD, RORg inh)
CCn1c2ccccc2c2cc(NC(=O)CSc3nnc(-c4cccc(F)c4)o3)ccc21	none
CC(C)(C)c1csc(NC(=O)c2c(F)c(F)c(F)c(F)c2F)n1	none (no result: VP16 counter, RORg inh)
Cc1cccc(CSCCNC(=S)Nc2ccccc2)c1	VP16 counter 5.6µM, RORg inh 5.6µM
Cc1nn(-c2ccc(Cl)cc2Cl)c(=O)c2ccccc12	none (no result: ERG-DNA inh)
COc1ccc(S(=O)(=O)Nc2nc3c(s2)CCCC3)cc1	RORg inh inconclusive
CC1CCC(C(C)C)C(OC(=O)COC(=O)c2cccn2C)C1 (stereo not drawn)	none
O=[N+]([O-])c1cc2c(cc1/C=N/Nc1nc(Nc3ccccc3)nc(N3CCCCC3)n1)OCO2	RORg inh 3.16µM
CCCCN(CC)CCCNC(=O)CS(=O)(=O)Cc1nc(-c2ccc(C)cc2)oc1C	none (no result: VP16 counter, Giardia kill, Integrin act MD, RORg inh)
O=C(C1CCCCC1)N1C[C@H](n2cc(C3CC3)nn2)[C@@H](O)C[C@@H]1c1ccc(Cl)cc1	none (no result: ERG-DNA inh, VP16 counter, Giardia kill, RORg inh)
CCCC1=NN(C(=O)Cc2ccc(OC)cc2)C(O)(C(F)(F)F)C1 (stereo not drawn)	VP16 counter inconclusive, RORg inh 13µM
Fc1cccc(/C=C2\CCCC3=C2NC(=S)NC3c2cccc(F)c2)c1 (stereo not drawn)	VP16 counter 3.55µM, RORg inh 2.82µM
O=C(c1ccc2c(c1)CCN2S(=O)(=O)c1ccc(Cl)cc1)N1CCN(c2ccccc2)CC1	none (no result: VP16 counter, Giardia kill, Integrin act MD, RORg inh)
CCN(CC)C(=O)Cn1nnc2sc(-c3ccccc3)cc2c1=O	none (no result: VP16 counter, Giardia kill, Integrin act MD, RORg inh)
O=c1[nH]c(-c2ccccn2)cc2ccccc12	VP16 counter inconclusive, RORg inh 5µM
CCCCC(=O)Nc1cc(C)c(O)c(-c2nc3ncccc3o2)c1	none (no result: VP16 counter, Giardia kill, Integrin act MD, RORg inh)
O=C(NNC1=NCCN1Cc1ccccc1)c1cccc(C(F)(F)F)c1	VP16 counter 11µM, RORg inh 3.2µM
Cc1ccccc1CS(=O)(=O)c1cn(CC(=O)N2CCOCC2)c2ccccc12	none
CC(C)(C)c1ccc(C(=O)O)c(C(=O)c2ccccc2)c1	none
CCOc1ccc(S(=O)(=O)NCCC(=O)NCC(c2cccs2)N2CCOCC2)cc1 (stereo not drawn)	Integrin act MD 2.2µM
Cc1sc(NC(=S)NC(=O)c2ccc(C(C)(C)C)cc2)c(C#N)c1C	VP16 counter 11µM, RORg inh 0.56µM
O=C(Nc1ccc(Cc2ccncc2)cc1)c1ccc([N+](=O)[O-])o1	Giardia kill -88 (no result: VP16 counter, RORg inh)
O=C(CSc1ccc(F)cc1)Nc1cccc(S(=O)(=O)N2CCOCC2)c1	none (no result: VP16 counter, RORg inh)
CCc1nnc2c(N(C)S(=O)(=O)c3ccc(C)cc3)nc3ccccc3n12	none
CCCCN(C)S(=O)(=O)c1ccc(C(=O)Nc2nnc(-c3cccs3)o2)cc1	VP16 counter 0.891µM, RORg inh 0.316µM (no result: ERG-DNA inh, Giardia kill, Integrin act MD)

High-throughput results (PubChem)
